PubChem BioAssay
Inconclusive results are not listed. Calls of active or inactive are those of the source. Unless noted, the rule behind the calls is not given here.

Columns and labels:
[1] = target: ATP-dependent translocase ABCB1 (Homo sapiens) (UniProt P08183); assay: MDR1 (ABCB1) efflux transporter inhibition, cell-based (AID 377; in the data active = fluorescence slope change above about 50%); conditions: MDR1-expressing cells, fluorescent substrate accumulation slope; stronger effect = higher value; concentration not given here
[2] = circadian clock period modulators, cell-based, LOPAC library, luminescence reporter (AID 2774); conditions: circadian reporter cells, at 7 µM, actives lie on both sides;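 note: values are relative to mean of DMSO wells on each plate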
[3] = Cy5 fluorescence quenching or enhancement artefacts, artefact control for HCV NS3 helicase inhibitor project, biochemical, LOPAC1280 (AID 687037); conditions: Cy5-DNA-NS3h complex fluorescence interference counterscreen
[4] = growth inhibition of DIPG glioma cells, dose response, cell-based, SU-DIPG-XVII, MIPE5.0, CellTiter-Glo, qHTS (AID 1347060; cut-off not given, nearly all actives have AC50 up to about 26 µM;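 for AC50: cells exposed to compound for 48 hours before viability readout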); conditions: SU-DIPG-XVII viability, CellTiter-Glo ATP luminescence
[5] = growth inhibition of DIPG glioma cells, dose response, cell-based, SU-DIPG-XIII, MIPE5.0, CellTiter-Glo, qHTS (AID 1347064; cut-off not given, nearly all actives have AC50 up to about 23 µM;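 for AC50: cells exposed to compound for 48 hours before the viability read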); conditions: SU-DIPG-XIII viability, CellTiter-Glo ATP luminescence
[6] = viability loss in pontine glioma line – cell-based, SU-DIPG-XXV, MIPE5.0, CellTiter-Glo, qHTS, dose response (AID 1347065; cut-off not given, nearly all actives have AC50 up to about 26 µM;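 note: cells exposed to compound for 48 hours before ATP readout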); conditions: CellTiter-Glo ATP luminescence
[7] = JHH-DIPG-1 glioma cell viability, MIPE5.0 library, CellTiter-Glo luminescence, qHTS (AID 1347067; cut-off not given, nearly all actives have AC50 up to about 26 µM;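 note: cells exposed to compound for 48 hours before readout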); conditions: JHH-DIPG-1 glioma viability, CellTiter-Glo ATP luminescence
[8] = SU-DIPG-XXV glioma cell viability, MIPE5.0 library, qHTS (AID 1347068; cut-off not given, nearly all actives have IC50 up to about 30 µM;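 for IC50: cells exposed to compound for 48 hours before viability readout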)
[9] = phospholipid biosynthesis inhibitors in animal cells, primary screen, cell-based, LOPAC library, screen 4 (AID 1347384); conditions: phospholipid biosynthesis inhibition screen, at 10 µM
[10] = growth inhibition of DIPG glioma cells, dose response, cell-based, SU-DIPG-IV, MIPE4.0, CellTiter-Glo, qHTS (AID 1347063; cut-off not given, nearly all actives have AC50 up to about 30 µM;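 note: compound exposure lasted 48 hours before the viability readout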); conditions: SU-DIPG-IV viability, CellTiter-Glo ATP luminescence
[11] = SU-DIPG-VI glioma cell viability, MIPE4.0 library, CellTiter-Glo luminescence, qHTS (AID 1347066; cut-off not given, nearly all actives have AC50 up to about 30 µM;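 note: cells exposed to compound for 48 hours before readout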); conditions: CellTiter-Glo ATP luminescence
[12] = growth inhibition of DIPG glioma cells, dose response, cell-based, JHH-DIPG-1, MIPE4.0, CellTiter-Glo, qHTS (AID 1347062; cut-off not given, nearly all actives have AC50 up to about 27 µM;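 for AC50: cells exposed to compound for two days before readout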); conditions: JHH-DIPG-1 viability, CellTiter-Glo ATP luminescence
[13] = test system: Neuropilin-2 / VEGF-C interaction (human); assay: inhibitors of NRP2–VEGF-C binding, biochemical, microplate binding format, z-score (AID 743281); conditions: microplate NRP2/VEGF-C binding assay; stronger effect = lower value
[14] = reducers of polyQ inclusions in PC12 cells, cell-based, NGF-treated PC12, GFPQ80 (AID 1614); conditions: PC12 NGF-treated GFP-polyQ80 inclusion reduction;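 note: lower means fewer inclusions and 0 means no inclusions at all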
[15] = growth inhibition of DIPG glioma cells, dose response, cell-based, SU-DIPG-XIII, MIPE4.0, CellTiter-Glo, qHTS (AID 1347061; cut-off not given, nearly all actives have AC50 up to about 37 µM;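 note: cells exposed to compound for 48 hours before readout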); conditions: SU-DIPG-XIII viability, CellTiter-Glo ATP luminescence

Chain of ATP-dependent translocase ABCB1 (Homo sapiens) (P08183 whole entry, looked up): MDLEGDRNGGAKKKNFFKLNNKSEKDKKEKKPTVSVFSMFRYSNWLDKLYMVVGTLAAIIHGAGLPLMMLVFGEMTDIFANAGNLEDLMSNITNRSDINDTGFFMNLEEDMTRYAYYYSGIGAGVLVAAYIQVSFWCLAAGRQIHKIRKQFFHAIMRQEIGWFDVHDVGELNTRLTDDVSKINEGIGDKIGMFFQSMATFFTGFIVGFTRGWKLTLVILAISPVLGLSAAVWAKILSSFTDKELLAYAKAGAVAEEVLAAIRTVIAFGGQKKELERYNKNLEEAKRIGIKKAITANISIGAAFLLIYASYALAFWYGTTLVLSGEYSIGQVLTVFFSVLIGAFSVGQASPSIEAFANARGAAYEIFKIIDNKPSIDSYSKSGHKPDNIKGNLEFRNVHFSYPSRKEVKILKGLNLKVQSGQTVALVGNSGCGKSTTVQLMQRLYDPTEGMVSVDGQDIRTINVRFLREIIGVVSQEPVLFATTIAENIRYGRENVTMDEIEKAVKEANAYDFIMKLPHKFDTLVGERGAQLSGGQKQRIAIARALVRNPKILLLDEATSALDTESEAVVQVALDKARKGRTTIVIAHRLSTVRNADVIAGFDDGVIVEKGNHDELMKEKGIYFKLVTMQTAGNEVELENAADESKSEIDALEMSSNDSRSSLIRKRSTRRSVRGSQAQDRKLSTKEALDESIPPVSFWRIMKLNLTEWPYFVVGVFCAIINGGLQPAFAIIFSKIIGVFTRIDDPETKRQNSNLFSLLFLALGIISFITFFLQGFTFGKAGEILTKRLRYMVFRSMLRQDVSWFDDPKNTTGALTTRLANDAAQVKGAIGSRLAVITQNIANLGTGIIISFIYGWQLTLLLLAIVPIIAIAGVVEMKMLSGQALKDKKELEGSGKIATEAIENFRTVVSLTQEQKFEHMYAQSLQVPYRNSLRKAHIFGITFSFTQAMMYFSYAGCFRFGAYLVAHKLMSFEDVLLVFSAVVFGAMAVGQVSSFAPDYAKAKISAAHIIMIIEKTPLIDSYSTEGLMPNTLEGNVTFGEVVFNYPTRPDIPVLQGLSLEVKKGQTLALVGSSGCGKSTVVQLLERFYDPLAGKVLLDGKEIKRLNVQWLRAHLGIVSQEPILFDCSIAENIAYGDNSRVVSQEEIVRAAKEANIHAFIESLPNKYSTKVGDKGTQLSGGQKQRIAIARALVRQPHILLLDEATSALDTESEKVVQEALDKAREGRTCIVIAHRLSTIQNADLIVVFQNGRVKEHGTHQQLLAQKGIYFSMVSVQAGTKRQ

COc1ccc([C@@H]2Sc3ccccc3N(CCN(C)C)C(=O)[C@@H]2OC(C)=O)cc1
active: fluorescence slope change [1] 71.5%
inactive: period change [2] 0.035 h | fluorescence ratio (interference) [3] 1.1 | outcome [4] | outcome [5] | outcome [6] | outcome [7] | outcome [8] | outcome [9]

Cc1cccc(CN2CCN(C(c3ccccc3)c3ccc(Cl)cc3)CC2)c1 (stereo unspecified)
active: AC50 [4] 23.5 µM | AC50 [10] 18.7 µM | AC50 [5] 20.9 µM | AC50 [11] 20.9 µM | AC50 [7] 16.6 µM | IC50 [8] 23.5 µM

COc1cc([C@@H]2c3cc4c(cc3[C@H](O)[C@H]3COC(=O)[C@H]23)OCO4)cc(OC)c1OC
active: AC50 [4] 0.0417 µM | AC50 [12] 0.0743 µM | AC50 [5] 0.0295 µM | AC50 [6] 0.0468 µM | AC50 [7] 0.0295 µM | IC50 [8] 0.0525 µM
inactive: outcome [10]

O=C1[C@H](CC[C@H](O)c2ccc(F)cc2)[C@@H](c2ccc(O)cc2)N1c1ccc(F)cc1
inactive: z-score [13] -0.399 | outcome [4] | outcome [8]
active: AC50 [6] 20.9 µM

Cc1ccc(O)c([C@H](CCN(C(C)C)C(C)C)c2ccccc2)c1
inactive: z-score [13] -0.0447

Cc1onc(-c2ccccc2)c1-c1ccc(S(N)(=O)=O)cc1
inactive: z-score [13] 0.865 | outcome [4] | outcome [5] | outcome [6] | outcome [7] | outcome [8]

Nc1nc2ncc(CNc3ccc(C(=O)N[C@@H](CCC(=O)O)C(=O)O)cc3)nc2c(=O)[nH]1
1.5: inclusion score [14]
inactive: fluorescence slope change [1] 5.4%

C[C@]12CCC(=O)C=C1CC[C@@H]1[C@@H]2[C@@H](O)C[C@@]2(C)[C@H]1CC[C@]2(O)C(=O)COC(=O)CCC(=O)O
inactive: period change [2] -0.475 h

c1ccc(-c2ccc(C(c3ccccc3)n3ccnc3)cc2)cc1 (stereo unspecified)
inactive: z-score [13] -0.348

CCN(CC)CC(=O)Nc1c(C)cccc1C
2: inclusion score [14]
inactive: period change [2] -0.265 h | fluorescence ratio (interference) [3] 1 | z-score [13] 1.47 | outcome [9]

O=C1N=C(O)CN1/N=C/c1ccc(-c2ccc([N+](=O)[O-])cc2)o1
1.5: inclusion score [14]
active: fluorescence slope change [1] 54.9%

NC(N)=NC(=O)c1nc(Cl)c(N)nc1N
2: inclusion score [14]
active: AC50 [15] 14.8 µM
inactive: period change [2] 0.02 h | fluorescence ratio (interference) [3] 0.9 | z-score [13] -0.147 | outcome [4] | outcome [12] | outcome [5] | outcome [6] | outcome [11] | outcome [7] | outcome [8] | outcome [9]

COc1cc2nc(N3CCN(C(=O)c4ccco4)CC3)nc(N)c2cc1OC
inactive: fluorescence ratio (interference) [3] 0.9 | z-score [13] 0.105 | outcome [9]
active: AC50 [10] 26.4 µM | AC50 [11] 14.8 µM

CCCN1C[C@H](CSC)C[C@@H]2c3cccc4[nH]cc(c34)C[C@H]21
inactive: period change [2] 0.02 h | fluorescence ratio (interference) [3] 1 | outcome [9]
2: inclusion score [14]
active: fluorescence slope change [1] 72.8%

O=C(c1ccccc1)c1ccc2n1CCC2C(=O)O (stereo unspecified)
inactive: period change [2] -0.025 h | fluorescence ratio (interference) [3] 1 | z-score [13] -0.0903 | outcome [4] | outcome [12] | outcome [10] | outcome [5] | outcome [6] | outcome [11] | outcome [7] | outcome [8] | outcome [9]
2: inclusion score [14]
active: AC50 [15] 8.33 µM

Nc1c2c(nc3ccccc13)CCCC2
active: fluorescence slope change [1] 56.2%
2: inclusion score [14]
inactive: period change [2] -0.225 h | fluorescence ratio (interference) [3] 1 | z-score [13] -0.542 | outcome [4] | outcome [15] | outcome [12] | outcome [10] | outcome [5] | outcome [6] | outcome [11] | outcome [7] | outcome [8] | outcome [9]

CC(=O)OCC(=O)[C@@]12OC(C)(C)O[C@@H]1C[C@H]1[C@@H]3C[C@H](F)C4=CC(=O)C=C[C@]4(C)[C@@]3(F)[C@@H](O)C[C@@]12C
inactive: fluorescence slope change [1] 14.5% | outcome [15] | outcome [12] | outcome [5] | outcome [6] | outcome [11] | outcome [8]

Fc1ccc([C@@H]2CCNC[C@H]2COc2ccc3c(c2)OCO3)cc1
inactive: fluorescence ratio (interference) [3] 0.9 | z-score [13] 0.222 | outcome [11] | outcome [9]

CNCCCC12CCC(c3ccccc31)c1ccccc12
inactive: period change [2] 2.03 h | fluorescence ratio (interference) [3] 0.9 | z-score [13] -0.344 | outcome [11] | outcome [8] | outcome [9]
active: fluorescence slope change [1] 137% | AC50 [12] 20.9 µM | AC50 [6] 23.5 µM
